Laboratory results reported in PubChem BioAssay (NCI).
Compounds without any hit were thinned out: in the full panel of roughly 83,000, 20% have a hit.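 Growth was measured after 48 h exposure to one concentration of compound in 96-well plates. Values under 10 count as active.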 Unmarked numbers belong to inactive results. The source made the active and inactive calls.

The molecules below were run on HL-60(TB) leukemia (assay: NCI-60 one-dose screen, 48 h (100 = growth as untreated, 0 = no growth, -100 = all killed)). Details: 10 µM unless noted.

Row | SMILES | growth
1 | C=CCn1c(SCC(=O)Nc2ccc(C(=O)/C=C/c3cc(OC)c(OC)c(OC)c3)cc2)nnc1-c1cc(-c2ccc(Cl)cc2)nc2ccccc12 | 98.7%
2 | O=C(Nc1ncc(Cc2ccc(Cl)cc2)s1)c1ccc2c(c1)OCCO2 | -49.3% (active)
3 | O=C(O)CNC(=O)CN1C(=O)c2ccccc2C1=O | 90.7%
4 | C=C(C)[C@@H]1CC[C@]2(C(=O)O)CC[C@]3(C)[C@H](CC[C@@H]4[C@@]5(C)C/C(=C/c6ccco6)C(=O)C(C)(C)[C@@H]5CC[C@]43C)[C@@H]12 | -17.2% [100 µM] (active)
5 | COC1C(O)CC(OC2CC(OC3CC(O[C@@H]4C(=O)c5c(cc6cc(OC7CC(OC8CC(O)C(O)C(C)O8)C(O)C(C)O7)c(C)c(O)c6c5O)CC4[C@H](OC)C(=O)C(C)=O)OC(C)C3O)OC(C)C2O)OC1C (stereo not given in full) | -18.6% (active)
6 | Nc1nc(N)c2c(n1)NC(c1ccc3c(c1)OCO3)CC(c1cccc(Nc3ccncc3)c1)=N2 (stereo not given) | 57%
7 | CONC1=Nc2cc(NC(N)=NCc3ccccc3)c(N(C)C3CCCCC3)cc2OC1 | 69.5%
8 | COc1ccc(CN2CCC(N3CCCC3=O)c3cc(Cl)ccc32)cc1 (stereo not given) | 80.2%
9 | CCCCCc1ccc(S(=O)(=O)Nc2cc(-c3csc(NC(C)=O)n3)ccc2N2CCN(C)CC2)cc1 | -61.7% (active)
10 | C/C(=C(/c1ccc(Cl)cc1)c1ccc(OCCN2CCCC2)cc1)c1ccccc1 | 70.4%
11 | CCOC(=O)c1csc(NC(=O)COc2ccc(/C=C3\Oc4ccccc4C3=O)cc2)n1 | 7.24% (active)
12 | C#C[C@]1(O)CC[C@H]2[C@@H]3CC=C4c5sc(N=C(N)N)nc5CC[C@]4(C)[C@H]3CC[C@@]21C | -44.8% (active)
13 | CC/C(Cc1ccccc1)=C(\c1ccc(OCCN2CCCC2)cc1)c1ccc(OC(C)=O)cc1 | 71.3%
14 | O=c1[nH]c(=O)n(C2CC(O)C(CO)O2)cc1C(F)(F)F (stereo not given) | -22.2% (active)
15 | c1coc(CNc2c3ccccc3nc3ccccc23)c1 | 93%
16 | CN(C)CCOc1nc2c3ccncc3cc(-c3cccc(Cl)c3)c2c2cnccc12 | 33.4%
17 | Cc1ccc(S(=O)(=O)NCCCNc2cc(-c3cn(C(C)(C)C)nc3-c3cccc(O)c3)ccn2)cc1 | 66.6%
18 | Nc1nc2ccccc2c2c(=O)c3ccc(Cl)cc3sc12 | 92.1%
19 | Cc1c(C)c2c(c(C)c1OC(=O)CCC(=O)[O-])CCC(C)(CCCCCCCCCCC[P+](c1ccccc1)(c1ccccc1)c1ccccc1)O2 (stereo not given) | -35.2% (active)
20 | COc1ccc(OC)c(/C=C/C(=O)N/N=C/c2ccc(Cl)cc2)c1 | 20.1%

Row | SMILES | growth
21 | NC(=NC1C2CC3CC(C2)CC1C3)Nc1ccc(I)cc1 (stereo not given) | 101%
22 | COc1ccc(S(=O)(=O)N(C)c2oc(-c3ccc(Cl)cc3)nc2C#N)cc1 | 63.9%
23 | Cc1ccc(C(=O)O)o1 | 101%
24 | COc1ccc(C(=O)N2c3ccccc3Sc3ccccc32)c(OC)c1 | 0.583% (active)
25 | O=c1ccc2nc(-c3ccccn3)nn(-c3ccccc3)c-2c1 | 31.1%
26 | COc1ccc2c(c1)/C(=C/c1c(-c3cc(OC)c(OC)c(OC)c3Br)nc3sccn13)C(=O)N2 | 77.1%
27 | CCN=Cc1c(O)c(O)c(C(C)C)c2cc(C)c(-c3c(C)cc4c(C(C)C)c(O)c(O)c(C=NCC)c4c3O)c(O)c12 | 27.3%
28 | C/C=C/C/C=C/[C@H](C)C[C@H](O)[C@@H]1C[C@@H]2O[C@H]2/C=C/[C@H](O)[C@@H](O)/C=C/C[C@H](C)CC(=O)O1 | 76.6%
29 | Cc1ccc(Cn2c(-c3nonc3N)nc3ccccc32)cc1 | 71.8%
30 | COc1cccc(-c2nc3occn3c2-c2ccnc(NCCNS(=O)(=O)c3cccc4ccccc34)n2)c1 | 121%
31 | N#Cc1ncc(-c2cc(F)ccc2F)c(NC2CCCCCC2)n1 | 86.9%
32 | CCCCCCC(C)N(CC(C)(C)O)C(=O)c1ccc([N+](=O)[O-])cc1 (stereo not given) | 95.7%
33 | C[C@H](C(=O)N[C@@H](Cc1ccc(-c2ccccc2)cc1)C(=O)NC1CC(C)(C)NC(C)(C)C1)c1ccc(-c2ccccc2)c(F)c1 | -59.1% (active)
34 | COc1cccc(-c2nn(-c3ccccc3)cc2-c2ccnc(NCCCNS(=O)(=O)c3ccc(Br)cc3)c2)c1 | 43.3%
35 | Cc1cc(N(CCNc2ccnc3cc(Cl)ccc23)Cc2cccs2)nc(Cl)n1 | -72.4% (active)
36 | O=C(O)/C(Br)=C/c1c[nH]c2ccc(Br)cc12 | 96.9%
37 | CCCO/N=C/c1ccccn1 | 94.8%
38 | Cc1nc2sc(C(=O)Nc3ccc(Cl)cc3)c(N)c2cc1C(O)c1ccccc1 (stereo not given) | 2.56% (active)
39 | COc1ccc(C2CC(c3cc(OC)c(OC)c(OC)c3)=NN2)cc1 (stereo not given) | 60.1%
40 | COc1ccccc1N1C(=O)/C(=C/C2=Cc3ccccc3OC2)SC1=S | 92.9%
